In PubChem BioAssay (Tox21):
Values joined by “and” are separate entries in the source; they are usually repeats but may differ in a detail not shown here. Identical values can stand only once. Records with an inconclusive call do not appear. A call without a number means that no potency is given here. Unmarked numbers belong to inactive results. Active and inactive are the calls of the source. Calls follow the shape of the dose curve; as a rule, active = well fitted cell-killing curve with a large enough effect in the repeat runs (not every such curve was filed as active); inconclusive = weak or mixed curves, or effect the other way; inactive = no such curve, though single readings can be large or run the other way.

Experiment: qHTS assay to identify small molecule antagonists of the estrogen related receptor signaling pathway with the pleiotropic PPARgamma coactivator (PGC) from Tox21 10K library - cell viability counter screen (AID 1224840); also: nearly all actives have a fitted effect of over 40% in size
Conditions: PGC/ERR reporter cells viability, CellTiter-Fluor, 17.5 h; series mostly up to 92.4 µM
Source text: National Center for Advancing Translational Sciences [NCATS]
NIH Chemical Genomics Center [NCGC]
U.S. Environmental Protection Agency [EPA]
National Institutes of Environmental Health Sciences [NIEHS]
National Toxicology Program [NTP]
U.S. Food and Drug Administration [FDA]
Estrogen related receptors (ERRs), the first orphan nuclear receptors discovered, play an important role in the control of cellular energy metabolism. ERRs are required for high-energy production in response to the environmental challenges. The pleiotropic PPARgamma coactivator (PGC) is a major partner of ERR and a key regulator in energy homeostasis. Together they have been implicated in the etiology of metabolic disorders such as Type 2 diabetes and metabolic syndrome. ERR-alpha was also identified as an adverse marker for breast cancer progression; ERR-alpha-positive tumors have a poor prognosis. To screen and to identify environmental compounds that perturb the ERR and PGC/ERR signaling pathways could provide valuable information for potential therapeutic or preventive measures in the treatment of metabolic disease. To differentiate true PGC/ERR antagonists or agonist from cytotoxic substances, the assay is multiplexed with cell viability assay.
Tox21 Assay Protocol Summary:
The PGC/ERR cells were dispensed at 2,000 cells/5 ul/well in 1536-well white plates using a Multidrop dispenser. After the assay plates were incubated at a 37 C/5% CO2 incubator for 6 hours, 23 nL of compounds dissolved in DMSO, positive and negative controls or DMSO only was transferred to the assay plate by a pin tool. The plates were incubated at 37 C for 17.5 hours. 1 ul/well of CellTiter-Fluor reagent was added into the assay plates using a Flying Reagent Dispenser. After 30-minute incubation at 37 C/5% CO2, the fluorescence intensity in the plates was measured using a ViewLux plate reader.
Potency is read from the fitted curve at half-maximal effect.

Row | Compound | Potency | viability change, negative = cytotoxic
1 | Clc1ccccc1-c1ccccc1Cl | inactive | 
2 | CC(N)C(=O)OC(C)(C)Cc1ccc(Cl)cc1 (stereo not drawn) | inactive | 
3 | CCC1C(=O)OCC1Cc1cncn1C (stereo not drawn) | inactive | 
4 | Nc1ccc([N+](=O)[O-])cc1 | 30.6 µM (active) | 
5 | Cc1ccc(N(SC(F)(Cl)Cl)S(=O)(=O)N(C)C)cc1 | 24.3 µM (active) | 
6 | CO/C=C(/C(=O)OC)c1ccccc1Oc1cc(Oc2ccccc2C#N)ncn1 | 36.7 µM (active) | 
7 | O=C1C(I)=CC(=C(c2cc(I)c(O)c(I)c2)c2ccccc2C(=O)O)C=C1I | inactive | 
8 | Oc1c(I)cc(I)cc1I | inactive | 
9 | O=[N+]([O-])c1c(Cl)c(Cl)cc(Cl)c1Cl | inactive | 
10 | CNC(=O)Oc1cc(C)c(SC)c(C)c1 | inactive | 
11 | CCn1cc(C(=O)O)c(=O)c2ccc(C)nc21 | inactive | 
12 | COc1ccc(C(c2ccc(OC)cc2)C(Cl)(Cl)Cl)cc1 | inactive | 
13 | CN1CSC(=S)N(C)C1 | 5.42 µM (active) and 6.09 µM (active) | 
14 | Cc1ccc2nc3sc(=O)sc3nc2c1 |  | -9.2% [at 19 µM]
15 | COc1cc(OC)c(OC)cc1C=O | inactive | 
16 | CCN(CC)C(=O)Cl | inactive | 
17 | C[N+]1(C)[C@@H]2CC(OC(=O)[C@H](CO)c3ccccc3)C[C@H]1[C@@H]1O[C@@H]12 (stereo partly drawn) | inactive | 
18 | O=C(O)/C=C\C(=O)O | inactive | 
19 | ClC(Cl)=C(c1ccc(Cl)cc1)c1ccccc1Cl | inactive | 
20 | O=C(Nc1ccccc1-c1ccc(Cl)cc1)c1cccnc1Cl | inactive | 
21 | Cc1cc(C)c(C(=O)P(=O)(c2ccccc2)c2ccccc2)c(C)c1 | inactive | 
22 | O=C(O)/C=C/C(=O)O | inactive | 
23 | O=S(=O)(C(Cl)(Cl)Cl)C(Cl)(Cl)Cl | 48.6 µM (active) | 
